Hits are enriched below; roughly 3.1% of the tested compounds scored in any of these assays.
MITF act: increases MITF-driven TRPM1 promoter luciferase signal | 0.75% of 300,000 active | activation, % at 12.5 µM | SK-MEL-5 TRPM1-promoter luciferase, 24 h; % of positive control, neutral wells = 0;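 active = mean activation of at least 80% with every replicate also reaching 80%; inconclusive = mean reaches 80% but some replicate falls short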;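 also: 0% = neutral control wells and 100% = parthenolide positive control wells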
Wnt bcat act: Wnt/beta-catenin pathway activation. Wnt/beta-catenin reporter cell assay, activator, plate reader. activation, % at 9.35 µM. 1.2% of 300,000 active; in the data active = activation above about 30%, passing the limit was not always enough; inconclusive = no clear call, values can overlap the other calls;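 also: 0% = neutral control wells and 100% = positive control wells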
Statin myotox sup: suppression of simvastatin myotoxicity; 0.78% of 330,000 active; AID 602340; C2C12 myotubes + simvastatin, ATP luminescence, 48 h; scaled: DMSO 0, geranylgeraniol control 100; rescue of ATP level, % at 7.49 µM;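 active = mean ATP rescue above about 67%, or every replicate alone reaching that limit, limit read from the data, passing the limit was not always enough; inconclusive = no clear call, values can overlap the other calls; inactive = mean under the limit and some replicate under it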;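 also: myotubes were challenged with 10 µM simvastatin during compound exposure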
Rtt109 HAT inh: blocks Candida albicans Rtt109/Vps75 acetyltransferase activity; Q5AAJ8; purified Rtt109/Vps75, ThioGlo CoA-SH fluorescence, 4 h; inhibition, % at 34.9 µM; 0.16% of 330,000 active;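 active = inhibition of at least 50% in every replicate; inconclusive = best replicate reaches 50% inhibition but some replicates fall short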
Target sequence (Q5AAJ8 whole entry, looked up): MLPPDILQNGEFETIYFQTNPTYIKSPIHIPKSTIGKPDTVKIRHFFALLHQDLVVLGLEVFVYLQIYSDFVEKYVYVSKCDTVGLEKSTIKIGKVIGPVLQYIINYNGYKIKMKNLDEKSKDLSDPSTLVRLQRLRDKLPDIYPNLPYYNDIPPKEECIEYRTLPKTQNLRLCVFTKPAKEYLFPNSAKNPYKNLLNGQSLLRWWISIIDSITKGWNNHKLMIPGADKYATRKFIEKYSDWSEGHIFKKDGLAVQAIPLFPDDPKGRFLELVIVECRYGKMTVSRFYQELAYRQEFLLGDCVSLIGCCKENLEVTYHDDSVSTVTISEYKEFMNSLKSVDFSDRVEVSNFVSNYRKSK
esBAF inh: SWI/SNF esBAF complex inhibition. mouse ES cells, Bmi1-luciferase knock-in reporter, 24 h; 100% = twice the neutral-well signal. 2% of 350,000 active. reporter increase, % at 12.5 µM. AID 602393; in the data active = activation above about 40%; inconclusive = no clear call, values can overlap the other calls;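 also: 0% = median of the plate's neutral control wells and 100% = double that signal; a rise in the Bmi1 reporter signal indicates esBAF inhibition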
Starred values were filed as active, the others as inactive; ? = inconclusive; . = no result shown.

SMILES	MITF act	Wnt bcat act	Statin myotox sup	Rtt109 HAT inh	esBAF inh
COc1ccc(/C=N/NC(=O)c2nnn(-c3nonc3N)c2-c2cccs2)cc1OC	28	?	10	-13	4
O=[N+]([O-])c1cccc(-c2ncc3ccccn23)c1	12	3	.	-2	.
COc1ccccc1OCc1cc(C(=O)N(C)CCC2CCCCO2)no1 (stereo not given)	52	20	7	2	76*
O=C(C[C@@H]1CC[C@H](NC(=O)c2cccnc2)[C@H](CO)O1)NCc1ccncn1	.	.	-2	.	-8
C[C@@H]1CN([C@H](C)CO)C(=O)c2cc(NC(=O)C3CCCCC3)ccc2O[C@@H](C)CCCCO[C@@H]1CN(C)C(=O)Cc1ccccc1	.	.	.	.	0
O=C(Nc1nccs1)c1sc2cc(Cl)ccc2c1Cl	.	76*	-2	10	57*
Cc1nn(CC(=O)NCc2ccccc2)c(C)c1[N+](=O)[O-]	-4	.	84*	-2	4
Cc1cc2c(cc1C)C(c1cc(Br)ccc1F)CC(=O)N2 (stereo not given)	-26	-7	.	11	.
COc1ccc(C(CC(=O)c2ccc(C)cc2)Nc2ccc([N+](=O)[O-])cc2)cc1 (stereo not given)	12	8	.	3	.
CC(C)CCNC(=O)C1CCN(c2nc3ccccc3o2)CC1	3	3	25	17	8
O=C(NC(=S)Nc1ccc(Br)cn1)c1cncc(Br)c1	-6	.	3	0	3
COc1ccc(/C=C2\CCC(C3CCCC3)C2=O)cc1OC (stereo not given)	74	33*	-4	4	30
O=c1[nH]c(/C=C/c2ccc(Br)cc2)nc2ccccc12	71	45*	-12	3	-2
O=C(O)c1cccc(CN2C(=O)SC(Nc3cccc4ccccc34)C2=O)c1 (stereo not given)	-9	40*	7	25	-3
CCCC#Cc1ccc2c(c1)O[C@H](CN(C)C(=O)COC)[C@@H](C)CN([C@H](C)CO)S2(=O)=O	.	.	-13	.	-1
COc1cc2ccccc2cc1C(=O)Nc1cccnc1	71	14	.	0	48*
CCOC(=O)CN1C(=O)S/C(=C/c2ccc3c(c2)n(C)c(=O)n3C)C1=O	46	.	6	-8	46*
CCOC(=O)c1ccc2nc3c(cc2c1)CCS3	72	.	40	0	50*
Fc1ccccc1-c1cc2ccccc2cn1	55	36*	-2	-7	61*
c1ccc(COc2ccc(-c3cc4nc(NCCN5CCOCC5)ccn4n3)cc2)cc1	.	-3	13	.	49*
CCn1c(SCC(=O)c2ccc(Cl)cc2)nnc1C(C)C	64	36*	-7	-4	28
COc1cccc(-c2nn(C)c3sc(C(=O)N4CCN(c5ccccn5)CC4)cc23)c1	-35	.	8	51*	-25
CC1CCCC(C)N1C(=O)CSc1nnc(-c2cccs2)o1 (stereo not given)	54	.	2	.	46*
C#CCOc1c(Br)cc(/C=N/O)cc1OCC	7	.	1	26	-10
CCCC(=O)Nc1ccc2c(c1)OC[C@H](C)N(C(=O)CC1CC1)C[C@@H](C)[C@@H](OC)CN(C)C2=O	.	.	-2	.	1
SMILES	MITF act	Wnt bcat act	Statin myotox sup	Rtt109 HAT inh	esBAF inh
COc1ccc(-c2cnc3c(c2)C(=O)N([C@@H](C)CO)C[C@@H](C)[C@@H](CN(C)S(=O)(=O)c2ccc(OC)cc2)O3)cc1	.	.	-18	.	.
COc1cc(C(=O)Nc2nnc(-c3sccc3C)s2)cc(OC)c1OC	6	0	98*	2	9
O=c1[nH]c(COc2ccc(Br)cc2Cl)nc2ccccc12	?	44*	-1	3	45*
O=C(NCCc1ccccc1)c1cccs1	42	25	.	-6	.
O=C(NC1CC1)c1sc2cc(Cl)ccc2c1Cl	111*	14	-6	-4	44*
Cc1ccsc1/C=N/Nc1nc2ccccc2[nH]1	48	115*	.	1	.
Cc1cccc(Cn2c(N3CCCCC3C)nc3c2c(=O)[nH]c(=O)n3C)c1 (stereo not given)	13	-4	120*	5	5
Cc1ccc(Cn2ccc(-c3cnc(-c4ccccc4)s3)n2)cc1	57	.	12	-4	79*
O=C(Nc1nnc(S(=O)(=O)Cc2ccc(F)cc2)s1)c1ccccc1F	-11	-2	-36	13	3
COCCN(CCOC)c1ncnc2c1cnn2-c1ccccc1	25	7	-3	5	38
Cc1ccc(CSc2nnc(-c3ccccn3)n2C)cc1	.	10	1	3	27
CCCCC(=O)N(Cc1ccc(F)cc1)C1CCS(=O)(=O)C1 (stereo not given)	1	-3	87*	-4	-1
CC(C)NC(=O)N(C)C[C@H]1Oc2ccc(NC(=O)CCC(F)(F)F)cc2CC(=O)N([C@@H](C)CO)C[C@H]1C	.	.	-4	.	3
C[C@@H]1CN([C@@H](C)CO)C(=O)c2cc(-c3ccccc3F)cnc2O[C@H]1CN(C)Cc1cccc(C(=O)O)c1	.	.	0	.	-5
Cc1cc(C)nc(N(C#N)Cc2ccccc2Cl)n1	-2	-3	69*	5	-4
Cc1nn(-c2ccccc2)c2sc(C(=O)N3CCc4ccccc4C3)cc12	4	-20	-15	-9	-1
COc1ccc(S(=O)(=O)N(C)C[C@H]2Oc3c(NC(=O)Nc4ccc5c(c4)OCO5)cccc3C(=O)N([C@@H](C)CO)C[C@H]2C)cc1	.	.	.	.	9
Cc1noc(C)c1S(=O)(=O)Nc1ccc2c(c1)C(=O)N([C@H](C)CO)C[C@H](C)[C@@H](CN(C)S(=O)(=O)c1ccc(Cl)cc1)OCCCC[C@H](C)O2	.	.	23	.	-4
O=C(Nc1nc2c(s1)CN(Cc1ccccc1)CC2)C1CCC1	100*	7	-8	13	20
C=CCNC(=O)Nc1ccc2oc(C)nc2c1	9	.	-3	1	0
c1ccc(N2CCN(c3nc4cc5c(cc4s3)OCO5)CC2)cc1	20	19	1	-20	49*
O=C(Nc1cnc2ccccc2c1)N1CCCCC1	94*	.	.	2	.
C[C@H](CO)N1C[C@H](C)[C@H](CN(C)S(C)(=O)=O)Oc2c(NC(=O)c3cnccn3)cccc2C1=O	.	.	20	.	3
O=C(Nc1nncs1)C1COc2ccccc2O1 (stereo not given)	2	.	.	-3	.
C[C@H](CO)N1C[C@H](C)[C@H](CN(C)C(=O)Nc2ccc(C(F)(F)F)cc2)OCCCC[C@H](C)Oc2ccc(NC(=O)Cc3ccccc3)cc2C1=O	.	.	.	.	3
OCCC1CN(Cc2nc(-c3ccccc3)cs2)CCN1C1CCCC1 (stereo not given)	7	34*	-12	1	1

Source: PubChem BioAssay (Broad Institute)
